ALDH1A1 inh – qHTS Assay for Inhibitors of Aldehyde Dehydrogenase 1 (ALDH1A1); Aldehyde dehydrogenase 1A1 (Homo sapiens), P00352; Purified ALDH1A1, NADH fluorescence, propionaldehyde substrate; Potency, µM (titrated, usually from 75.3 µM), for inactives: at the top dose activity, negative = inhibition, actives largely listed as inhibitors; 7.3% of 220,000 active; AID 1030, 2008;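 note: potency is the fitted concentration of half-maximal effect; plate controls were no enzyme wells and a reference inhibitor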
Target sequence (P00352 whole entry, looked up): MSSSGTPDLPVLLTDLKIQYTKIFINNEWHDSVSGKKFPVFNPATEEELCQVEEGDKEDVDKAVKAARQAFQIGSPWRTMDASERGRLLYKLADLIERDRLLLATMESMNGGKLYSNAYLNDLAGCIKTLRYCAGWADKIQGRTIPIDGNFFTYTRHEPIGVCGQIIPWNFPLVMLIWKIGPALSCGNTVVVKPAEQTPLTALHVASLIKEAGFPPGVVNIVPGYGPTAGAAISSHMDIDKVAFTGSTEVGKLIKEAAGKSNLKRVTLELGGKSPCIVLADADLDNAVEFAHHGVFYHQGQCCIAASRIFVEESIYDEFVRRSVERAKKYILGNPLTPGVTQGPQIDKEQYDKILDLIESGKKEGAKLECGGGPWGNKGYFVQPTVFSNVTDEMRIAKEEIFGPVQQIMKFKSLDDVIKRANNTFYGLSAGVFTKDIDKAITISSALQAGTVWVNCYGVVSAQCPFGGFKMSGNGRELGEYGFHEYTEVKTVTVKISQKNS
GoLoco inh red – qHTS Assay for Inhibitors of RGS12 GoLoco Motif Activity (Red Fluorophore) | Guanine nucleotide-binding protein G(i) subunit alpha-1 (Homo sapiens), P63096 | Gai1:RGS12 GoLoco peptide FP, rhodamine, 10 min | Potency, µM (doses to about 61.6 µM), for the others: at the top dose activity, negative = inhibition, actives largely listed as inhibitors | 0.44% of 230,000 active | AID 880, 2007; active = well fitted inhibition curve with a large enough effect, not every such curve was filed as active; inactive = no such curve, though single readings can be large or run the other way; note: potency is the fitted concentration of half-maximal effect; % is set by controls: 0 for no effect and ±100 for the full control effect; nearly all actives have a fitted effect of over 30% in size
HPGD inh – qHTS Assay for Inhibitors of HPGD (15-Hydroxyprostaglandin Dehydrogenase); 4.3% of 150,000 active; 15-hydroxyprostaglandin dehydrogenase [NAD(+)] (Homo sapiens), P15428; purified HPGD, NADH fluorescence kinetic, PGE2 substrate; Potency, µM, for the others: at the top dose activity change, negative = inhibition, usual class: inhibitors; AID 894, 2007; note: potency is the fitted concentration of half-maximal effect; % is set by controls: 0 for no effect and ±100 for the full control effect
Target sequence (P15428 whole entry, looked up): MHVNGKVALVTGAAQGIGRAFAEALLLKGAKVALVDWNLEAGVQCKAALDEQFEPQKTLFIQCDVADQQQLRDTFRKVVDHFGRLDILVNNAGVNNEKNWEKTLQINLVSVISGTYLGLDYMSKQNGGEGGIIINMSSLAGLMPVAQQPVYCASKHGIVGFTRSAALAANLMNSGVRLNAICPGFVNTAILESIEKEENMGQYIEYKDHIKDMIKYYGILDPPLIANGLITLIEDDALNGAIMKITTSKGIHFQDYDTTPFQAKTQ
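20 nM HPGD preincubated 15 min at room temperature with compound in 50 mM Tris-HCl pH 8, 0.01% Tween 20. Started with 1 mM NAD+ and 30 uM prostaglandin E2; NADH fluorescence (360/450 nm) read 5 times over 30-s intervals, last minus first.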
HTT ATP protect – qHTS Multiplex Assay to Identify Dual Action Probes in a Cell Model of Huntington: Cytoprotection (ATP); PC12 HTT-Q103 induced, cytoprotection, ATP luminescence, 40 h; 0.14% of 230,000 active; Potency, µM (top dose mostly 56.4 µM), without a hit: cytoprotection (ATP increase), most hits filed as activators; active = well fitted curve in the direction sought with a large enough effect; inconclusive = small, poorly fitted or top-dose-only effect, or another doubt; inactive = no such curve, though single readings can be large; an effect the other way counts as inactive or inconclusive; note: potency is the fitted concentration of half-maximal effect; % of control where 0% means no effect; nearly all actives have a fitted effect of over 45% in size
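PC12 cells stably carrying ecdysone-inducible Htt exon 1 (Q103)–GFP were induced with 100 nM tebufenozide (final) alongside library compounds in a dose series. Cytoprotection was scored as retained ATP by ATPlite luminescence.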
PNC assembly inh – High Content Assay for Compounds that inhibit the Assembly of the Perinucleolar Compartment. PC3M PTB-GFP, PNC prevalence imaging, 16 h; stronger effect = lower value. activity change (PNC), negative = inhibition, % at 10 µM. 3.1% of 140,000 active. AID 2417, 2010;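 active = readout at or below -70, meaning at least 70% loss of cells showing the perinucleolar compartment, a nuclear body marking cancer cells; inconclusive = readout between -30 and a set limit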;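 note: plate controls were DMSO wells for no effect and camptothecin positive control wells for full effect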
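Compounds are pinned in duplicate onto adhered PC3M cells stably expressing GFP-tagged PTB and incubated 16 h at 37 C. Cells are then fixed, nuclei stained with Hoechst, and PNC-positive cells counted.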
HttQ103 aggreg – qHTS Multiplex Assay to Identify Dual Action Probes in a Cell Model of Huntington: Aggregate Formation (GFP); Potency, µM (titrated, usually from 46.1 µM), without a hit: top-dose activity change, negative = inhibition, most hits filed as inhibitors; 1.1% of 220,000 active; PC12 HttQ103-GFP aggregates, Acumen cytometry, 40 h; AID 1688, 2009; active = well fitted curve in the direction sought with a large enough effect; inconclusive = small, poorly fitted or top-dose-only effect, or another doubt; inactive = no such curve, though single readings can be large; an effect the other way counts as inactive or inconclusive; note: potency is the fitted concentration of half-maximal effect; % is set by controls: 0 for no effect and ±100 for the full control effect; nearly all actives have a fitted effect of over 60% in size
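PC12 cells stably carrying ecdysone-inducible HTT exon 1 Q103–GFP were induced with tebufenozide (100 nM final) and treated with library compounds in titration. GFP aggregates in lysates were counted by laser scanning cytometry.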
An asterisk follows results filed as active; ? = inconclusive; . = not tested or not shown; ! = not active in a repeat; [ ] = another dose, or the depositor's remark. Rows were chosen to be rich in hits. Some 11% of all compounds tested hit in one or more screens of this group. Unless noted, calls come from the whole dose curve; as a rule, active = well fitted inhibition curve with a large enough effect (not every such curve was filed as active); inconclusive = small, poorly fitted or top-dose-only effect, or another doubt; inactive = no such curve, though single readings can be large or run the other way.

SMILES	ALDH1A1 inh	GoLoco inh red	HPGD inh	HTT ATP protect	PNC assembly inh	HttQ103 aggreg
COc1ccccc1CNc1ccnc(-c2ccccc2OC)n1	-1.9%	-23.7%	.	6.6%	.	.
COCCNC(=O)/C(C#N)=C/C=C/c1ccccc1	-2.7%	10.5%	.	-9.5%[10 µM]	.	5.9%
Cc1cccc(COCC(Cc2ccccc2)N2CCN(C(=O)c3ccc(C(F)(F)F)cc3)CCC2=O)c1 (centres undefined)	-2.6%	-5.6%	-17.3%	.	-80.2*	-8.4%
CCOC(=O)c1c(N)ssc1=S	3.16µM*	-6.4%	25.1µM*	-10.0%	?	-11.9%
CCN(CC)C1CCS(=O)(=O)C1 (centres undefined)	13.1%	-10.9%	.	-15.4%	.	-19.2%
CC(CC1C(C#N)=C(N)SC(N)=C1C#N)c1ccccc1 (centres undefined)	10µM*	168.6%	14.1µM*	-17.6%[10 µM]	16.5	?
Cc1ccc(-c2nnc(SCC(=O)N3CCCC3)o2)cc1C	?	9.4%	-26.5%	-26.3%	15.2	-19.3%
C=CCN1C(=O)/C(=N/n2cnnc2)c2ccccc21	0.0631µM*	-14.7%	-5.6%	-20.1%	-4.2	0.3%
Cc1cnc(C(=O)OCC(=O)NCc2ccc3c(c2)OCO3)cn1	1.4%	9.7%	.	5.8%	.	?
O=C(c1ccc(N2CCCC2=O)cc1)N1CCN(c2ccccc2)CC1	8.9%	2.4%	-2.6%	5.1%	35.8	7.9%
Cc1nc(C)n(CC(O)COc2ccc3cc(Br)ccc3c2)n1 (centres undefined)	13.7%	2.4%	-19.6%	-18.0%	7.8	12.6µM*
Cc1cccc(-n2cc(-c3ccccc3)c3c(N4CCOCC4)ncnc32)c1	17.8µM*	9.6%	.	-143.1%	.	?
c1ccc(CNc2ncncc2-c2ccc3c(c2)OCO3)cc1	?	-8.0%	.	-96.4%	.	.
O=C(CSCc1c(F)cccc1Cl)Nc1ccccc1C(=O)N1CCOCC1	-5.0%	-8.9%	.	-27.4%	.	0.9%
COc1ccc(Cl)cc1NC(=O)CN(C)C1CCCCC1	-0.4%	-7.3%	-15.1%	-16.2%	2.4	-16.8%
O=C(NCc1cccs1)C(=O)NCC1OCCCN1S(=O)(=O)c1cccs1 (centres undefined)	14.1µM*	5.0%	.	-32.3%	.	16.9%
O=C(NCC1CCCO1)c1ccc(N2CCCCC2)nc1 (centres undefined)	?	0.0%	14.1µM*	7.7%[10 µM]	6.7	13.4%
COc1ccc(N2CCN(S(=O)(=O)c3ccc(C(=O)NCc4ccco4)cc3)CC2)cc1	7.94µM*	-5.4%	-5.3%	-3.6%[10 µM]	-11.9	12.6%
C=C(C)C(=O)OC	28.5%	-14.6%	0.9%	-11.4%	.	.
Cn1cccc1/C=N/n1c(-c2ccc(Cl)cc2Cl)n[nH]c1=S	?	3.4%	12.6µM*	?	14.8	2.8%
COc1ccc2cnoc(=O)c2c1OC	?	0.7%	?	-10.0%	.	.
COCCOC(=O)c1[nH]c2c(c1C)C(=O)CC(c1ccco1)C2 (centres undefined)	?	-3.0%	-10.7%	-34.3%	-95.0*	10.2%
O=[N+]([O-])c1ccc(O)c(Nc2ncnc3ccc(Br)cc23)c1	?	3.2%	.	-157.3%	.	31.6µM*
Cc1cc(C(C#N)c2ccccc2F)n2ncnc2n1 (centres undefined)	15.8µM*	-4.8%	.	4.2%[10 µM]	.	0.0%[9.22 µM]
O=c1c(-c2ccnn2-c2cccc(Cl)c2)cnc2n1CCS2	-0.2%	3.0%	-1.9%	-5.7%	-80.5*	-5.6%
SMILES	ALDH1A1 inh	GoLoco inh red	HPGD inh	HTT ATP protect	PNC assembly inh	HttQ103 aggreg
CC(=O)N1CCc2c(sc(NC(=O)CN3C(=O)CCC3=O)c2C(N)=O)C1	?	-0.5%	?	26.3%[10 µM]	?	-6.8%
Cc1c(C(=O)O)sc2ncnc(N3CCCCC3C)c12 (centres undefined)	2.2%	3.0%	17.8µM*	-10.9%	?	-25.1%
Cc1cccc(OC(=O)n2c(=S)oc3cc(Cl)ccc32)c1	3.55µM*	-8.3%	-19.3%	-12.1%[10 µM]	7.0	-2.7%
COc1cc(CN2CCCC(C(=O)c3ccccc3SC)C2)cc(OC)c1 (centres undefined)	-7.2%	15.8%	.	11.4%[10 µM]	.	-1.1%[9.22 µM]
O=C(Nc1ccccc1Cl)c1cc(S(=O)(=O)N2CCCC(C(=O)O)C2)ccc1F (centres undefined)	22.4µM*	-18.3%	-23.4%	-13.3%	?	?
Cc1cc(F)c(F)c(C(=O)N2C(C)CCCC2C)c1Cl (centres undefined)	4.0%	1.5%	.	.	.	.
O=c1ccn([C@@H]2O[C@@H](COP(=O)(O)OP(=O)(O)O)[C@H](O)[C@@H]2O)c(=O)[nH]1	.	.	.	-6.5%[1.9 µM]	.	.
CC(C)(C)OC(=O)N1CCC[C@H]1c1nnc(SCc2ccc(Cl)cc2Cl)o1	2.6%	-2.6%	-11.9%	-9.7%	33.8	?
O=C(CSc1nnc(Cn2nnc3ccccc32)o1)N(Cc1ccc(F)cc1)c1ccccc1	?	-1.5%	-13.6%	27.7%[10 µM]	?	12.6µM*
COc1ccc(C(=O)CC(=O)c2c(O)cc(OC)cc2OC)cc1	5.1%[13.5 µM]	.	.	-7.9%[10 µM]	.	.
O=C(CSc1nnc(-c2ccccn2)n1Cc1ccco1)c1ccc(Cl)cc1	20µM*	56.6%	?	-19.9%	26.1	21.8%
CC(=O)Nc1ccc(C(=O)OCC(=O)NCc2ccc(Cl)cc2)cc1	3.2%	1.9%	.	3.8%	.	-8.0%
CC(C)CN1CCC2(CC1)CCN(C(=O)c1ccco1)CC2	11.6%	6.0%	-11.6%	-25.2%	.	.
N#CC1=C(SCC(=O)Nc2ccccc2)NC(=O)CC1c1ccc(O)cc1 (centres undefined)	?	2.8%	-1.7%	-27.1%	4.2	4.9%
COC(=O)Nc1sc2c(c1C(N)=O)CCCCCC2	8.91µM*	-8.3%	14.1µM*	1.0%	-8.0	8.7%

Assay outcomes from PubChem.
